High-throughput results: PubChem, several laboratories
Cardio protect = protects H9c2 cardiomyocytes from peroxide injury. H2O2 injury protection, ATPLite, 2 h. protection from H2O2 cell death, % at 20 µM. actives 0.63% (n = 360,000);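 active = compounds giving at least 50% protection of heart cells from peroxide-induced death in the single-dose screen, raw or plate-pattern-corrected value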
Jurkat NFkB inh = inhibitors of the PMA/ionomycin-induced NF-kB reporter in Jurkat cells. inhibition, % at 4 µM. PMA/ionomycin-induced NF-kB luciferase reporter, luminescence. actives 0.53% (n = 330,000); in the data active = inhibition above about 50%
H9c2 TAG inh = inhibitors of triacylglycerol accumulation; H9c2 cells, Nile Red lipid (TAG) fluorescence; cells loaded with 200 µM oleic acid; inhibition, % at 12.5 µM; actives 0.66% (n = 230,000); AID 651582;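 active = pattern-corrected inhibition of lipid staining of at least 50% with the nuclear-stain viability signal not falling by more than 50%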
NR2F2 inh = inhibitors of human COUP-TFII (NR2F2); inhibition, % at 8.6 µM; HEK293T NGFI-A luciferase reporter, luminescence; AID 686940; actives 0.7% (n = 370,000); P24468;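 active = inhibition above a per-plate cutoff, mean inhibition of test wells between control levels plus 3 SD, cut at about 38% in these data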;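 also: cells cotransfected with COUP-TFII expression vector driving the NGFI-A reporter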
Target sequence (P24468 whole entry, looked up): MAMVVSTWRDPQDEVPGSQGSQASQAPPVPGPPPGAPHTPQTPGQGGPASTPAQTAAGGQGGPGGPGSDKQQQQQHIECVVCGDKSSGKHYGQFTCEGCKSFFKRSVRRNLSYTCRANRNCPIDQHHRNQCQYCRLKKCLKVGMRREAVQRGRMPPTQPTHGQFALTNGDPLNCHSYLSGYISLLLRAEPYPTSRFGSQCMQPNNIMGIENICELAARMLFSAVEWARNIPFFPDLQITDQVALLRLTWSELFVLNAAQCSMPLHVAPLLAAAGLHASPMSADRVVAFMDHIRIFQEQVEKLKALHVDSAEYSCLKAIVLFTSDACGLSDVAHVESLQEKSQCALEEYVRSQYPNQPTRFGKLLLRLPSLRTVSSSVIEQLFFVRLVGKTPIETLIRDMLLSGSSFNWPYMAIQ
697 NFkB inh = lowers PMA/ionomycin-induced NF-kB signal in 697 B cells. 697 B-cell NF-kB luciferase reporter, 16 h. inhibition, % at 4 µM. actives 0.33% (n = 330,000); in the data active = inhibition above about 35%
Gli-Sufu antag = Gli-Sufu pathway antagonism; AID 588413; Sufu-KO-LIGHT fibroblasts, Gli luciferase reporter luminescence; actives 0.74% (n = 340,000); inhibition, % at 5 µM;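 active = inhibition above about 55%, limit read from the data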
Gal4-VP16 ctr = VP16 inhibition counter-screen for COUP-TFII | shares compounds with NR2F2 inh | HEK293 Gal4-VP16 luciferase reporter, luminescence | inhibition, % at 8.5 µM | actives 25% (n = 2,500) | AID 687007; in the data active = inhibition above about 13%
NR2F2 inh conf = confirmation of human COUP-TFII (NR2F2) inhibitors | shares compounds with NR2F2 inh | HEK293 NGFI-A luciferase reporter, luminescence | inhibition, % at 8.5 µM | actives 45% (n = 2,500);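 active = mean inhibition over three repeats above a set limit taken from the earlier primary screen, cut at about 38% in these data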
Numbers stand for hits; i = inactive; nt = no result given. The list is not random: actives were taken first. Their share in the collection is about 2.6%.

SMILES | Cardio protect | Jurkat NFkB inh | H9c2 TAG inh | NR2F2 inh | 697 NFkB inh | Gli-Sufu antag | Gal4-VP16 ctr | NR2F2 inh conf
C#Cc1ccc(NC(=O)C2(C)CCN2C(=O)Cc2ccc(C(C)C)cc2)cc1 (stereo not drawn) | i | nt | i | 57 | nt | nt | i | 47
CN1C(=O)C2(C(C#N)=C(N)N(c3cc(Cl)cc(Cl)c3)C3=C2C(=O)CC(C)(C)C3)c2ccccc21 (stereo not drawn) | i | i | nt | 44 | i | i | i | i
O=C(OCC(=O)c1c[nH]c2ccccc12)c1ccco1 | i | i | i | i | i | i | nt | nt
COc1ccc(C(C)=O)cc1CSc1nnc(Nc2ccccc2)s1 | i | i | nt | 50 | i | i | i | i
CS(=O)(=O)c1ccc(NC(=O)c2cccc(S(=O)(=O)N3CCN(Cc4ccccc4)CC3)c2)cc1 | i | i | nt | 40.8 | i | i | i | i
CN1CCC(=C2c3ccccc3C=Cc3ccccc32)CC1 | i | i | i | i | i | i | nt | nt
COc1ccccc1NC(=O)c1ccc(NC(=O)c2ccco2)cc1 | i | i | nt | i | i | i | nt | nt
S=C(Nc1cccc(Cl)c1)N(CCCN1CCCC1)Cc1cccn1Cc1ccc(Cl)cc1 | i | i | i | i | i | i | nt | nt
COC(=O)c1cccc(Cn2ccc3ccc(-c4ccc5ccn(C(=O)c6cccc(OC)c6)c5c4)cc32)c1 | nt | nt | nt | i | nt | nt | nt | nt
CCC(=O)N1CCN(c2ccc(NC(=O)COc3ccccc3Cl)cc2)CC1 | i | i | nt | 50 | i | i | i | i
C[C@@H]1C=CCCO[C@]12C(=O)N(CC1CC1)c1ccccc12 | nt | nt | nt | i | nt | nt | nt | nt
O=C(Nc1ccc(Oc2cccnc2)cc1)C1CCN(Cc2cccc(Cl)c2)CC1 | i | i | nt | 38 | i | i | 13 | i
CC(C)(C)c1ccc(S(=O)(=O)N2CCC(c3cn4ccccc4n3)CC2)cc1 | nt | nt | nt | i | nt | nt | nt | nt
Cc1ccc(NS(=O)(=O)c2ccc(-c3cnc(C4CC4)o3)cc2)cc1 | i | i | nt | i | i | i | nt | nt
CC1(C(=O)Nc2ccc3c(c2)OCO3)CCN1C(=O)Cc1ccc(-c2ccccc2)cc1 (stereo not drawn) | i | nt | i | 42.5 | nt | nt | i | i
COc1cc2nc(C3CCC3)nc(N3CCN(c4ccccc4OC)CC3)c2cc1OC | i | i | nt | i | i | i | nt | nt
Cc1ccccc1C1CCC2(CC1)CCN(CC[C@@H](O)c1ccccc1)C2=O (stereo partly drawn) | nt | nt | nt | i | nt | nt | nt | nt
C[C@@H]1CNC(=O)c2c(C(=O)N3CCN(c4ccccc4)CC3)ncn21 | nt | nt | nt | i | nt | nt | nt | nt
O=C(COc1ccccc1)Nc1nnc(S(=O)(=O)N2CCCCCC2)s1 | i | i | i | i | i | i | nt | nt
NCCN1C(=O)S/C(=C\c2ccc3c(c2)OCO3)C1=O | i | i | nt | 76 | i | i | 27 | i
O=C(COc1ccc2ccccc2c1)Nc1ccncc1 | i | i | i | 47 | i | i | i | i
COc1ccc2cc3cc(C(=O)N(C)C4CCCCC4)oc3nc2c1 | i | i | nt | nt | i | i | nt | nt
Cc1sc2cc3c(c(C(=O)c4ccccc4)[n+]2c1C)-c1cccc2cccc-3c12 | nt | nt | nt | 60 | nt | 70 | 22 | 55
COC(=O)c1cccc(Cn2ccc3ccc(-c4ccc5ccn(C(=O)c6ccc(C)cc6)c5c4)cc32)c1 | nt | nt | nt | i | nt | nt | nt | nt
CC(=O)Nc1ccccc1C(=O)C(=O)Nc1ccc(C)c(C)c1 | i | i | nt | i | i | i | nt | nt
SMILES | Cardio protect | Jurkat NFkB inh | H9c2 TAG inh | NR2F2 inh | 697 NFkB inh | Gli-Sufu antag | Gal4-VP16 ctr | NR2F2 inh conf
Cc1cc(Cl)c(S(=O)(=O)N2CCCC2)cc1OCC(=O)NC1CCCCC1 | i | i | nt | 62 | i | i | i | i
Cc1c(C(=O)N2CCN(Cc3ccc4c(c3)OCO4)CC2)sc2ncnc(N3CCN(c4ccccc4F)CC3)c12 | i | i | nt | 46 | i | i | i | 57
O=C(CCl)Nc1ccc(C(=O)NCC2COc3ccccc3O2)cc1 (stereo not drawn) | nt | nt | nt | 40 | nt | nt | 67 | i
COc1cc(C(=O)NCCCN(C)C)ccc1OCC(=O)Nc1cccc(C(F)(F)F)c1 | i | i | nt | i | i | i | nt | nt
O=C(Nc1ccn(Cc2ccccc2F)n1)c1ccc(COc2ccccc2Cl)cc1 | i | i | nt | 61 | i | i | i | i
Cn1cc(/C=C/c2cc[n+](C)cc2)c2cc(Cl)ccc21 | i | nt | nt | 59 | nt | i | i | i
COc1ccc(/C=C2\SC(=S)N(CCC(=O)Nc3ccccc3C(=O)O)C2=O)cc1 | i | i | nt | i | i | i | nt | nt
CCOC(=O)[C@@]12CN(C(=O)OC(C)(C)C)CC=C1N(Cc1ccc(OC)cc1)C(=O)[C@H]2CC(=O)NCc1cccc(C(F)(F)F)c1 | nt | nt | nt | i | nt | nt | nt | nt
COc1cc(CNc2ncnc3c2ncn3[C@H]2CN(Cc3ccc(-c4ccccc4)cc3)C[C@@H](CO)O2)cc(OC)c1OC | i | nt | i | 59 | nt | nt | i | 48
C=CS(=O)(=O)N(Cc1ccc(F)cc1)C(=C)C(=O)OC | nt | nt | nt | 68 | nt | nt | 17 | i
CCOC(=O)N(C)[C@H]1C[C@H]2c3[nH]c4ccccc4c3CCN2C[C@H]1[C@H](C)O | i | nt | nt | i | nt | nt | nt | nt
Cc1cc2c(c(=O)o1)[C@@]1(C(=O)N(C)c3c(Br)cccc31)C1=C(CCCC1=O)O2 | nt | nt | nt | i | nt | nt | nt | nt
COc1ccccc1NS(=O)(=O)c1cccc(-n2c(O)c(C=Nc3ccccc3C(=O)O)c3ccccc3c2=O)c1 | i | i | i | 39 | i | i | i | 46
O=C(CSc1nnc(-c2cccnc2)n1Cc1ccco1)Nc1ccc(Cl)cc1 | nt | nt | nt | i | nt | nt | nt | nt
COc1ccc(-n2nnnc2S(=O)(=O)Cc2ccc(C(=O)O)cc2)cc1 | i | i | nt | i | i | i | nt | nt
O=C(Nc1ccc(N2CCN(C(=O)c3ccccc3)CC2)c(Cl)c1)c1ccc(Br)o1 | i | i | nt | 40 | i | i | i | i
O=C(/C=C/c1cccs1)NC(=S)NNC(=O)c1ccccc1O | i | i | i | 60 | i | i | 21 | 63
O=C(NC1CCCc2c1cnn2-c1ccccc1F)c1ccncc1 (stereo not drawn) | i | nt | i | 63 | nt | nt | 14 | 49
O=C(c1ccccc1F)N1CCCc2ccccc21 | i | i | i | i | i | i | nt | nt
Cc1ccc(NC(=O)CSc2nnc(-c3ccccc3F)n2-c2ccccc2)c(C)c1 | nt | nt | nt | i | nt | nt | nt | nt
Cc1nn(Cc2ccccc2)c(C)c1NC(=O)CSc1nc(C2CC2)nc2c1cnn2-c1ccccc1 | i | i | i | i | i | i | nt | nt
